Shown are actives, neighbours in structure and some others; about 2.8% of the full set was active somewhere.
Pol kappa inh = blocks human DNA polymerase kappa activity; Q9UBT6; purified Pol kappa, fluorescent DNA synthesis assay, 10 min; Potency, µM (titrated, usually from 107 µM), for inactives: at the highest dose activity, negative = inhibition, most hits filed as inhibitors; 0.53% of 400,000 active; AID 588579; note: potency is the fitted concentration of half-maximal effect; % is set by controls: 0 for no effect and ±100 for the full control effect
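50 nM final substrate added after 15 min RT preincubation of 10 nM Pol kappa with compound; fluorescence read at 0 and 10 min.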
POLH inh = blocks human DNA polymerase eta activity; recombinant Pol eta, fluorescent DNA replication assay; Potency, µM (doses to about 114 µM), without a hit: top-dose activity change, negative = inhibition, most hits filed as inhibitors; 1.2% of 390,000 active; AID 588591; Q9Y253; note: potency is the fitted concentration of half-maximal effect; % is set by controls: 0 for no effect and ±100 for the full control effect
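Fluorescent replication assay: 50 nM final substrate added after a 15 min room-temperature compound preincubation with 10 nM enzyme. Signal taken at 0 min and again at 10 min.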
Pol iota inh = DNA polymerase iota (human) inhibition; 1% of 390,000 active; Q9UNA4; Potency, µM (doses to about 115 µM), inactives show top-dose activity, negative = inhibition, actives largely listed as inhibitors; AID 588590; Pol iota fluorescent replication assay, 10 min; note: potency is the fitted concentration of half-maximal effect
Target sequence (Q9UNA4 whole entry, looked up): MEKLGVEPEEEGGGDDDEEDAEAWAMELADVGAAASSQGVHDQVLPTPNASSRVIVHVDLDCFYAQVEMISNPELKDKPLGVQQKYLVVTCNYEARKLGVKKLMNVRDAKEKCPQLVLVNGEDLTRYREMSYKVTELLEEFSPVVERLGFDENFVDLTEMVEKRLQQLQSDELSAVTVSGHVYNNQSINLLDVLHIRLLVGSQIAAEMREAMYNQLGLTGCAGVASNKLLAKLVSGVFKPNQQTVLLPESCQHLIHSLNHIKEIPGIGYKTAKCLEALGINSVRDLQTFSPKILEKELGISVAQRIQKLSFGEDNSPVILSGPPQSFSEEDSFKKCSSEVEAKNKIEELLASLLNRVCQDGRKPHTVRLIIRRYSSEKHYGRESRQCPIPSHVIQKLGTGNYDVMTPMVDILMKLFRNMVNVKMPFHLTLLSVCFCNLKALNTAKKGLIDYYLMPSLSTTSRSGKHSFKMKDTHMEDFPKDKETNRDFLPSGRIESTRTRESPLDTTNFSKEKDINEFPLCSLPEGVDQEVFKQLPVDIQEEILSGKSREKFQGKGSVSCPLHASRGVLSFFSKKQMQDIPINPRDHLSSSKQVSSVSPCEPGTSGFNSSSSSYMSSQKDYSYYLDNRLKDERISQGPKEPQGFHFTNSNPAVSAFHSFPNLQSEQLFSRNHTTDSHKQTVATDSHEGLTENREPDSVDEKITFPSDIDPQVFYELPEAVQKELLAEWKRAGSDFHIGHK
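Fluorescent replication assay read twice, at 0 min and 10 min after adding 50 nM (final) substrate. Enzyme (10 nM) and compounds were first incubated 15 min at room temperature; enzyme-free buffer wells were negative controls.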
POLB inh = inhibitors of human DNA polymerase beta | 1.3% of 340,000 active | Potency, µM (series often up to 114 µM), for inactives: top-dose activity change, negative = inhibition, hits mostly inhibitors | Pol beta primer extension/strand displacement, fluorescence kinetic | P06746; note: potency is the fitted concentration of half-maximal effect; % is set by controls: 0 for no effect and ±100 for the full control effect
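Kinetic readout of DNA synthesis with strand displacement by Pol beta. Compound and 10 nM enzyme sit 15 min at room temperature; 50 nM substrate starts the reaction, read immediately and at 10 min.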
PI5P4K alpha inh = inhibitors of human PI5P4K alpha. AID 652105. max response, %. PI5P4Kalpha enzyme, ADP-Glo luminescence, 60 min; stronger effect = lower value. 1.2% of 330,000 active; active = max response of -50% or lower; inconclusive = between -30% and -50%; inactive = -30% or higher; note: value at the top dose of about 77 µM; % is set by controls: 0 for no effect and ±100 for the full control effect
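PI5P4Kalpha ADP-Glo assay; 5 microM ATP final; 60 min RT reaction; HEPES pH 7.4/EGTA/CHAPS, 5% DMSO; controls lacking substrate or enzyme; luminescent end-point.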
WRN helicase inh = WRN helicase (human) inhibition | Q14191 | WRN helicase unwinding, fluorescent forked duplex, kinetic | Potency, µM (doses to about 114 µM), for the others: at the top dose activity change, negative = inhibition, usual class: inhibitors | 0.46% of 360,000 active; note: potency is the fitted concentration of half-maximal effect; % is set by controls: 0 for no effect and ±100 for the full control effect; nearly all actives have a fitted effect of over 55% in size
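Primary qHTS, 1536-well format. 20 nM WRN + compound, 15 min RT; start with 100 nM forked fluorophore/quencher duplex, 2 mM ATP (final); kinetic read ex 525/em 598 nm.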
The depositor's hits bear a star; [ ] = dose if it differs, or a comment. Unless noted, calls come from the whole dose curve; as a rule, active = well fitted curve in the direction sought with a large enough effect; inconclusive = small, poorly fitted or top-dose-only effect, or another doubt; inactive = no such curve, though single readings can be large; an effect the other way counts as inactive or inconclusive.

Screening COc1cccc(N2CCN(C(=O)c3ccc4c(=O)n(CCc5ccccc5)c(=O)[nH]c4c3)CC2)c1 returned Pol kappa inh -5%, POLH inh -20%, Pol iota inh -6% and POLB inh 2%.
C=CCNc1nc(-c2ccc(O)c(C(N)=O)c2)cs1 was read as Pol kappa inh -10%, POLH inh -21%, Pol iota inh inconclusive, POLB inh 13%, PI5P4K alpha inh -58* and WRN helicase inh -6%[57.1 µM].
Screening Cc1ccccc1-c1nnc(SCc2ccc(F)cc2)o1 returned Pol kappa inh -8%, POLH inh 7%, Pol iota inh 89µM*, POLB inh -28% and WRN helicase inh -7%[57.1 µM].
O=C(O)C1(C(=O)O)CCC1 was read as Pol kappa inh -18%, POLH inh -2%, Pol iota inh -3%, PI5P4K alpha inh -4 and WRN helicase inh 0%.
`CCOC(=O)c1ccc(O)c(-n2cc3c(c2-c2ccccc2)c(=O)n(C)c(=O)n3C)c1` gave PI5P4K alpha inh -2 and WRN helicase inh -8%.
COC(=O)C1=C(C)N(CCCC(=O)O)C(=O)NC1c1ccc2c(c1)OCO2 (centres undefined) was read as Pol kappa inh -1%, POLH inh -14%, Pol iota inh inconclusive, PI5P4K alpha inh -62* and WRN helicase inh 0%.
Screening Cc1ccc(/C=C2\SC(=S)N(C3CCS(=O)(=O)C3)C2=O)o1 (centres undefined) returned Pol kappa inh inconclusive, POLH inh 25µM*, Pol iota inh inconclusive, POLB inh 32µM*, PI5P4K alpha inh -53* and WRN helicase inh inconclusive.
For O=C1C=CC(=O)N1CCCCCCN1C(=O)C=CC1=O the results were Pol kappa inh -16%, POLH inh inconclusive, Pol iota inh -37%, POLB inh 0%, PI5P4K alpha inh -58* and WRN helicase inh 20µM*.
`COc1ccc(CNC(=O)COC(=O)c2ccco2)cc1` gave Pol kappa inh -4%, POLH inh 8%, Pol iota inh 109%, POLB inh 12%, PI5P4K alpha inh -6 and WRN helicase inh 9%.
O=C(Nc1ccc(N2CCN(C(=O)c3ccccc3)CC2)cc1)c1ccc([N+](=O)[O-])o1 was read as Pol kappa inh -20%, POLH inh inconclusive, Pol iota inh inconclusive, POLB inh 25µM*, PI5P4K alpha inh -3 and WRN helicase inh -8%[11.6 µM].
`O=S(=O)(O)c1cc(O)c2c(O)c(N=Nc3cc(Cl)ccc3O)c(S(=O)(=O)O)cc2c1` gave Pol kappa inh 16µM*, POLH inh 35µM*, Pol iota inh 22µM*, POLB inh 32µM*, PI5P4K alpha inh -76* and WRN helicase inh 45µM*.
O=C(O)c1cccc(NC2=C(N3CCOCC3)C(=O)c3ccccc3C2=O)c1 was read as Pol kappa inh -7%, POLH inh -22%, Pol iota inh inconclusive, POLB inh inconclusive, PI5P4K alpha inh -10 and WRN helicase inh -6%.
`COc1cc(OC)cc(C(=O)NN2CCOCC2)c1` gave Pol kappa inh -3%, POLH inh 4%, Pol iota inh 21%, POLB inh -24%, PI5P4K alpha inh -4 and WRN helicase inh 3%.
For Cc1nc(N=Nc2cc(S(=O)(=O)O)ccc2S(=O)(=O)O)c(COP(=O)(O)O)c(C=O)c1O the results were Pol kappa inh 2µM*.
Screening COc1cc(/C=C/c2ccc3ccccc3n2)cc(OC)c1OC returned Pol kappa inh -3% and Pol iota inh -3%.
`O=C(Nc1ccc(F)cc1F)c1cc2ccc3cccnc3c2[nH]1` gave Pol kappa inh -42%, POLH inh -9%, Pol iota inh inconclusive and POLB inh 18µM*.
Screening CCC[C@@H]1CCCC/C=C\CCCC(=O)OCCN1C(=O)OC(C)(C)C returned Pol kappa inh 14%, POLH inh -12%, Pol iota inh 20%, PI5P4K alpha inh 6 and WRN helicase inh -2%.
For COc1cc(/C=N\NC(=O)c2ccc(C)nc2)ccc1OC(=O)c1ccc2c(c1)OCO2 the results were Pol kappa inh 3%, POLH inh inconclusive, Pol iota inh -12%, POLB inh 20µM*, PI5P4K alpha inh 1 and WRN helicase inh -15%.
COc1cccc(-c2nnc3sc(-c4ccco4)nn23)c1 was read as Pol kappa inh -12%, POLH inh 0%, Pol iota inh 1%, POLB inh 8%, PI5P4K alpha inh -4 and WRN helicase inh -3%.
CC(C)NC(=O)/C(C#N)=C/c1ccc2c(c1)OCCO2 was read as Pol kappa inh -16%, POLH inh 0%, Pol iota inh 143%, POLB inh 39%, PI5P4K alpha inh 6 and WRN helicase inh 4%.
Screening Cc1ccc(/C=N/NS(=O)(=O)c2ccc([N+](=O)[O-])cc2)o1 returned Pol kappa inh -12%, POLH inh -8%, Pol iota inh 1%, POLB inh -13%, PI5P4K alpha inh 1 and WRN helicase inh -23%.
For O=C(O)/C=C/C(=O)c1ccc(O)cc1 the results were Pol kappa inh -19%, POLH inh 3%, Pol iota inh 18µM*, POLB inh 0%, PI5P4K alpha inh -4 and WRN helicase inh -4%[11.6 µM].
For O=C(O)c1ccc(-n2ncc3c2/C(=C/c2cccc([N+](=O)[O-])c2)CC3)cc1 the results were Pol kappa inh -9%, POLH inh 50µM*, Pol iota inh inconclusive, POLB inh 1%, PI5P4K alpha inh -23 and WRN helicase inh -16%.
`Cc1cc(=O)oc2cc(OCC(=O)N3CCN(c4ccc(F)cc4)CC3)ccc12` gave Pol kappa inh inconclusive, POLH inh -7%, Pol iota inh 40µM*, POLB inh 20%, PI5P4K alpha inh 3 and WRN helicase inh -4%[11.6 µM].
Screening COc1cc(C(=O)N2CCCC(C)(C(=O)NS(=O)(=O)C3CC3)C2)cc(OC)c1OC (centres undefined) returned PI5P4K alpha inh 8 and WRN helicase inh 2%.
For CCCn1nc(C(=O)Nc2ccc(S(=O)(=O)Nc3ncccn3)cc2)c2ccccc2c1=O the results were Pol kappa inh -24%, POLH inh 50µM*, Pol iota inh inconclusive, POLB inh 1%, PI5P4K alpha inh -11 and WRN helicase inh -16%.
For CS(=O)(=O)Nc1cccc(-c2cn3c(n2)SCC3)c1 the results were Pol kappa inh 32µM*, POLH inh -3%, Pol iota inh inconclusive, POLB inh 0%, PI5P4K alpha inh -3 and WRN helicase inh -11%.

Screening results as filed in PubChem BioAssay.
